Inconclusive results are not listed. The source made the active and inactive calls. Unless noted, calls follow the shape of the dose curve; as a rule, active = well fitted curve in the direction sought with a large enough effect in the repeat runs; inconclusive = weak or mixed curves; inactive = no such curve, though single readings can be large; an effect the other way counts as inactive or inconclusive.
Assays:
[1] = qHTS assay to identify small molecule antagonists of the TGF-beta/Smad signaling pathway - cell viability counter screen (AID 1346824); also: nearly all actives have a fitted effect of over 50% in size
Summary of the method: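 SBE-bla HEK 293T cells were plated overnight at 37 C, then given compounds in DMSO plus TGF-beta1 (added as 0.25 ng/mL solution) for 5 hr. After the bla read, CellTiter-Glo was added to the same wells and luminescence read after 30 min at room temperature.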

[2] = qHTS assay to identify small molecule agonists of the TGF-beta/Smad signaling pathway - cell viability counter screen (AID 1346829); also: top concentration of the series differs between compounds; nearly all actives have a fitted effect of over 45% in size
Summary of the method: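 In parallel with the Smad reporter read, viability of HEK 293T cells stably carrying SBE-bla is quantified by ATP luminescence following 5 hr compound treatment.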

[3] = qHTS assay to identify small molecule agonists of the TGF-beta/Smad signaling pathway (AID 1346859; active = well fitted activation curve with a large enough effect in the signal ratio in the repeat runs, not every such curve was filed as active; the % refers to the signal ratio; also: series mostly up to about 77 µM)
Summary of the method: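 Reporter line: HEK 293T with stably integrated SBE-controlled beta-lactamase. Compound exposure lasts 5 hr at 37 C and 5% CO2; substrate loading follows for 2 hr at room temperature, with emission read at 460 and 530 nm.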

[4] = biological target: Thyrotropin-releasing hormone receptor (Homo sapiens) (UniProt P34981); test: qHTS assay to identify small molecule antagonists of the thyrotropin-releasing hormone receptor (TRHR) signaling pathway (AID 1346877; active = well fitted inhibition curve with a large enough effect in the repeat runs, not every such curve was filed as active; also: series mostly up to about 51 µM)
Chain of Thyrotropin-releasing hormone receptor (Homo sapiens) (P34981 whole entry, looked up): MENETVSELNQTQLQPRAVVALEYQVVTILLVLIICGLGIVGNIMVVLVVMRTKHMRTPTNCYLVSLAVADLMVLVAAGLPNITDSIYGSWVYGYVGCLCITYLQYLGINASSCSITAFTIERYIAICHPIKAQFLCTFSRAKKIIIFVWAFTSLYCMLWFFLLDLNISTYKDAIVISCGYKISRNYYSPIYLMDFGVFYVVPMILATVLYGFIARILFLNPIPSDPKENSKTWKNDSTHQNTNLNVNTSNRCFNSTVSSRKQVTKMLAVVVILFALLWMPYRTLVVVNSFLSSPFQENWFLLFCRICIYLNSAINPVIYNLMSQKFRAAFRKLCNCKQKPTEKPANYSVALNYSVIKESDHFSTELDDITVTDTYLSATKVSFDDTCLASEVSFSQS
Summary of the method: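 Overnight-plated (18 h, 37 °C) HEK293 cells expressing TRHR were dye-loaded 2 h, treated with compound, then stimulated with TRH at 1 nM final. Fluorescence intensity was captured every second for 3 min.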

[5] = biological target: Thyrotropin-releasing hormone receptor (Homo sapiens) (UniProt P34981); test: qHTS assay to identify small molecule agonists of the thyrotropin-releasing hormone receptor (TRHR) signaling pathway (AID 1346891; calls by dose curve;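 also: HEK293 cells expressing TRHR with calcium dye readout; series mostly up to about 58 µM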)
Summary of the method: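 Cells: TRHR-Hek293, seeded and incubated 18 h. Dye loading: 2 h at 37 °C. Compound added from DMSO stock by pin tool. Read-out: kinetic calcium fluorescence over 3 min.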

[6] = Human pregnane X receptor (PXR) small molecule agonists, qHTS cell viability counter screen (AID 1346977); also: nearly all actives have a fitted effect of over 50% in size
Summary of the method: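 Cytotoxicity counter screen run in the same wells as the PXR luciferase assay, using PXR-Luc HepG2 cells in charcoal-stripped serum medium. Viability: CellTiter-Fluor fluorescence after 24hr compound treatment.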

[7] = Caspase-3/7 induction in HepG2 cells by small molecules, qHTS assay (AID 1346978); also: nearly all actives have a fitted effect of over 15% in size
Summary of the method: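 Wild-type HepG2 cells (2,000/well) were settled 5 h at 37 C, 5% CO2, then exposed to compounds in DMSO for 17 h. Caspase-3/7 activity was read by luminescence 30 min after adding Caspase-Glo 3/7 reagent at room temperature.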

[8] = Caspase-3/7 induction in CHO-K1 cells by small molecules, qHTS cell viability counter screen (AID 1346979); also: nearly all actives have a fitted effect of over 35% in size
Summary of the method: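 Cytotoxicity counter screen run in parallel with the caspase-3/7 assay: CHO-K1 cells, 16hr compound treatment at 37C, then CellTiter-Fluor for 1hr before fluorescence reading.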

[9] = Caspase-3/7 induction in CHO-K1 cells by small molecules, qHTS assay (AID 1346980); also: nearly all actives have a fitted effect of over 15% in size
Summary of the method: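 Wild-type cells were seeded at 1,500 per well and settled 5 hr at 37 C, 5% CO2, then exposed to DMSO-dissolved compounds for 17 hr. Caspase-Glo 3/7 reagent was added, and luminescence was read after 30min at room temperature.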

[10] = Caspase-3/7 induction in HepG2 cells by small molecules, qHTS cell viability counter screen (AID 1346981); also: series mostly up to about 92 µM; nearly all actives have a fitted effect of over 30% in size
Summary of the method: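 Treatment of HepG2 cells with DMSO-delivered compounds ran 16 hr at 37 C following a 5-hr pre-incubation of 2,000 cells/well. CellTiter-Fluor fluorescence, read after 1 hr, served as the viability measure in a qHTS format.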

Measured: Potency

CC(C)CCOC(=O)c1ccccc1
inactive: [1] | [2] | [3] | [4] | [5] | [6] | [7] | [8] | [9] | [10]

CCCCCCCCCOC(=O)CCCCC(=O)OCCCCCCC
inactive: [1] | [2] | [3] | [4] | [5] | [6] | [7] | [8] | [9] | [10]

CC/C=C\CCOC(=O)c1ccccc1O
inactive: [1] | [2] | [3] | [4] | [5] | [6] | [7] | [8] | [9] | [10]

Cn1c(=O)c2[nH]c(Br)nc2n(C)c1=O
inactive: [1] | [2] | [3] | [4] | [5] | [6] | [7] | [8] | [9] | [10]

c1ccc(-c2nn[nH]n2)cc1
inactive: [1] | [2] | [3] | [4] | [5] | [6] | [7] | [8] | [9] | [10]

O=C(O)CONC(=O)c1ccccc1
inactive: [1] | [2] | [3] | [4] | [5] | [6] | [7] | [8] | [9] | [10]

O=C1CCCCO1
inactive: [1] | [2] | [3] | [4] | [5] | [6] | [7] | [8] | [9] | [10]

CC(O)CC(C)O (stereo not given)
inactive: [1] | [2] | [3] | [4] | [5] | [6] | [7] | [8] | [9] | [10]

COc1cc2c(cc1OC)CN(C(=O)[C@H](C)N[C@@H](CCc1ccccc1)C(=O)O)[C@H](C(=O)O)C2
inactive: [1] | [2] | [3] | [4] | [5] | [6] | [7] | [8] | [9] | [10]

OCC1(CO)COCOC1
inactive: [1] | [2] | [3] | [4] | [5] | [6] | [7] | [8] | [9] | [10]

CC(C)COC(=O)c1ccccc1
inactive: [1] | [2] | [3] | [4] | [5] | [6] | [7] | [8] | [9] | [10]

Cc1ccc(C)c([N+](=O)[O-])c1
inactive: [1] | [2] | [3] | [4] | [5] | [6] | [7] | [8] | [9] | [10]

CCCc1ccc(O)cc1
inactive: [1] | [2] | [3] | [4] | [5] | [6] | [7] | [8] | [9] | [10]

CC1=C(O)C(=O)C(C)O1 (stereo not given)
inactive: [1] | [2] | [3] | [4] | [5] | [6] | [7] | [8] | [9] | [10]

CCCCOC(=O)C(C)O (stereo not given)
inactive: [1] | [2] | [3] | [4] | [5] | [6] | [7] | [8] | [9] | [10]

Cc1ccccc1C(N)=O
inactive: [1] | [2] | [3] | [4] | [5] | [6] | [7] | [8] | [9] | [10]

C[C@@H](O)C(=O)O
inactive: [1] | [2] | [3] | [4] | [5] | [6] | [7] | [8] | [9] | [10]

CCCCCCCCCOC(=O)c1ccccc1C(=O)OCCCCCCCCC
inactive: [1] | [2] | [3] | [4] | [5] | [6] | [7] | [8] | [9] | [10]

COc1cc(OC)nc(O[C@H](C(=O)O)C(OC)(c2ccccc2)c2ccccc2)n1
inactive: [1] | [2] | [3] | [4] | [5] | [6] | [7] | [8] | [9] | [10]

COC(=O)c1cccc(Cl)c1
inactive: [1] | [2] | [3] | [4] | [5] | [6] | [7] | [8] | [9] | [10]

CCCCOCC(C)O (stereo not given)
inactive: [1] | [2] | [3] | [4] | [5] | [6] | [7] | [8] | [9] | [10]

CN(C)CCCCl
inactive: [1] | [2] | [3] | [4] | [5] | [6] | [7] | [8] | [9] | [10]

C=CCSSCCC
inactive: [1] | [2] | [3] | [4] | [5] | [6] | [7] | [8] | [9] | [10]
